Screens: PubChem, several laboratories
Peg3 prom inh = reduces Peg3 promoter-driven luciferase expression in HeLa; 1.7% of 360,000 active; inhibition, % at 20 µM; HeLa PEG-Prom luciferase reporter, luminescence, overnight; AID 588405;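 active = inhibition of at least 50% at 20 µM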
ABHD5-PLIN5 inh = inhibitors of human ABHD5-perilipin-5 interaction; Split G. princeps luciferase complementation, luminescence, 4 h; inhibition, % at 4 µM; Q00G26+Q8WTS1; 0.78% of 360,000 active;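 active = inhibition above the mean inhibition across every tested compound plus 3 SD, cut at about 22% in these data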
TRPM1 prom inh = MITF TRPM1 promoter inhibition in SK-MEL-5 cells. SK-MEL-5 TRPM1 promoter luciferase, 24 h. 0.83% of 330,000 active. inhibition, % at 12.5 µM. AID 488899;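 active = mean inhibition across replicates of 60% or more, whatever share of single replicates reaches that level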
CF NFkB block = blocks PAF-induced NF-kB reporter in cystic fibrosis cells | KKLEB NF-kB-GFP reporter, GFP fluorescence overnight | 0.86% of 360,000 active | inhibition, % at 5 µM;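 active = at least 50% inhibition at 5 µM, scaled per plate between neutral and stimulator controls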;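 also: PAF is a Pseudomonas aeruginosa culture filtrate used as stimulus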
HIF-2a block = HIF-2a inhibition; 786-0 RCC cells HIF-2a reporter, luciferase luminescence, overnight; AID 624352; inhibition, % at 18.8 µM; 0.72% of 360,000 active;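 active = inhibition of the luminescence signal of 40% or more relative to plate controls, in a single-dose primary screen at 18.75 µM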
KKLEB tox = reduces viability of KKLEB cystic fibrosis airway cells. 0.36% of 360,000 active. activity change (cytotoxicity), % at 5 µM. KKLEB CF airway cells viability, ATPlite luminescence, overnight; active compounds read low; cells stimulated with P. aeruginosa culture filtrate. AID 602141;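 active = corrected activity change at or below -50% at 5 µM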
CF NFkB inh conf = confirmation of cystic fibrosis induced NF-kB inhibitors; shares compounds with CF NFkB block; KKLEB CF airway cells, PAF-induced NF-kB-GFP fluorescence, overnight; inhibition, % at 5 µM; 64% of 1,300 active; AID 602472; in the data active = inhibition above about 40%;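 also: stimulus PAF is a Pseudomonas aeruginosa filtrate and not platelet activating factor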
ABHD5 PLIN5 conf = confirmation of human ABHD5-PLIN5 interaction inhibitors. shares compounds with ABHD5-PLIN5 inh. 67% of 2,200 active. AID 651612. biochemical ABHD5-PLIN5 interaction, luminescence. inhibition, % at 4 µM; in the data active = inhibition above about 23%
HNF4 counter = active in HNF4 split-luciferase counter-screen for ABHD5-PLIN5 inhibitors | shares compounds with ABHD5-PLIN5 inh | HNF4 dimerization, luminescence, biochemical | inhibition, % at 4 µM | 77% of 2,200 active;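 active = mean inhibition across replicate wells exceeding the computed hit threshold, cut at about 13% in these data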;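 also: light from luciferase halves that rejoin when HNF4 fusion proteins dimerize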
Mdm2 MdmX conf = Mdm2/MdmX (human) interaction inhibition, confirmed | SaOS-2 split-luciferase Mdm2/MdmX complementation, luminescence | shares compounds with HIF-2a block | AID 504601 | 99% of 740 active | inhibition, % at 8 µM;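 active = mean inhibition of the luminescence signal across two replicates at or above 26 percent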
HIF-2a conf = confirmation of HIF-2a inhibitors; 56% of 1,800 active; shares compounds with HIF-2a block; AID 651580; inhibition, % at 18.8 µM; 786-0 RCC cells, HIF-2a luciferase reporter luminescence, overnight;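 active = mean inhibition across four replicates of at least 40 percent at the single tested concentration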
HIF-1a cs = inhibits HIF-1a reporter, a counter-screen for HIF-2a inhibitors; shares compounds with HIF-2a block; MiaPaCa-2 HIF-1a luciferase reporter, desferoxamine, overnight; inhibition, % at 18.8 µM; 72% of 1,800 active;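 active = mean inhibition of the reporter signal across four replicates at the single tested dose of 50% or more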
Each line names hits and unclear results; the compound was inactive in the other large screens (follow-up assays come after a bar, where shown). An excerpt weighted towards active compounds, which were near 3% of everything screened.

COc1ccc(-c2[nH]ncc2-c2ccc3c(c2)OCCO3)c(O)c1	CF NFkB block 89 | CF NFkB inh conf 102 | Mdm2 MdmX conf 96
O=C1CCC(C(=O)N2CCCCO2)CN1Cc1ccc(Cl)cc1 (stereo not given)	none
O=C(CN(Cc1ccccc1Cl)C(=O)c1csnn1)NCc1ccccc1	none
Cc1cc(O)c(C(=O)/C=C/c2cccc([N+](=O)[O-])c2)c(=O)o1	none
C=CCn1c(SCCN2C(=O)c3ccccc3C2=O)nc2scc(-c3ccc(F)cc3)c2c1=O	none
COC(C/C=C/C(=O)[C@H](C)OCc1ccccc1)OC	ABHD5-PLIN5 inh 30, CF NFkB block 58 | CF NFkB inh conf inactive | ABHD5 PLIN5 conf 55 | HNF4 counter 55
CC(C)Oc1ccc(S(=O)(=O)N2CCOCC2)cc1NC(=O)CN1C(=O)NC2(CCCC2)C1=O	none
COc1ccc(/C=N/NC(=O)c2c(C)nnn2-c2nonc2N)cc1OC	none
Cc1cc(=O)oc2cc(OCC(=O)OCC(=O)NCCc3ccccc3)ccc12	none
Cc1ccc(C(O)c2ncc(-c3ccccc3C)[nH]2)cc1F (stereo not given)	none (no result: TRPM1 prom inh)
Cc1ccc(S(=O)(=O)NC2=C(N3CCN(Cc4ccccc4)CC3)C(=O)c3ccccc3C2=O)cc1	none
CC(=O)Oc1c(Cl)cc(N(C(C)=O)S(=O)(=O)c2ccccc2)c2ccccc12	ABHD5-PLIN5 inh 58, CF NFkB block 57 (no result: TRPM1 prom inh) | CF NFkB inh conf 54 | ABHD5 PLIN5 conf 49 | HNF4 counter 15
O=C(/C=C/c1cccc([N+](=O)[O-])c1)N1CCN(c2ccccn2)CC1	none
COc1cc(/C=C/C(=O)c2ccc([N+](=O)[O-])o2)ccc1O	Peg3 prom inh 101, ABHD5-PLIN5 inh 27, TRPM1 prom inh 85, CF NFkB block 83, HIF-2a block 97 | CF NFkB inh conf inactive | ABHD5 PLIN5 conf 96 | HNF4 counter 94 | HIF-2a conf 79 | HIF-1a cs 105
COc1ccc(-c2csc(NC3OC(=O)c4c3ccc(OC)c4OC)n2)cc1OC (stereo not given)	Peg3 prom inh 60, ABHD5-PLIN5 inh 34, CF NFkB block 77 | CF NFkB inh conf 87 | ABHD5 PLIN5 conf 63 | HNF4 counter 49
Cc1ccc(-c2ccc(CN3C(C)C(=O)N(Cc4cn(Cc5ccco5)nn4)CCS3(=O)=O)cc2)c(C)c1 (stereo not given)	none (no result: TRPM1 prom inh)
COc1cc(C(=O)Nc2ccccc2N2CCOCC2)ccc1OCC(=O)N1CCOCC1	none
C=C(C(=O)c1ccccc1)C(NC(C)(C)C)c1ccccc1 (stereo not given)	Peg3 prom inh 104, ABHD5-PLIN5 inh 42, TRPM1 prom inh 99, CF NFkB block 50, HIF-2a block 85 | CF NFkB inh conf inactive | ABHD5 PLIN5 conf 65 | HNF4 counter 54 | HIF-2a conf 98 | HIF-1a cs 105
Clc1cccc(Cc2c(-c3ccco3)nc3ccc(Cl)cn23)c1	ABHD5-PLIN5 inh 71, CF NFkB block 70 (no result: TRPM1 prom inh) | CF NFkB inh conf inactive | ABHD5 PLIN5 conf 86 | HNF4 counter 102
CCOC(=O)Nc1ccc2c(c1)N(C(=O)CCN(CC)CC)c1ccccc1S2=O (stereo not given)	Peg3 prom inh 58, ABHD5-PLIN5 inh 23, CF NFkB block 91 | CF NFkB inh conf 43 | ABHD5 PLIN5 conf inactive | HNF4 counter 78
C=C(C)[C@@H]1C2=CC(C(=O)OC)=C(C[C@H](C(=C)C)[C@H]3O[C@H]3C3=C[C@H]1OC3=O)O2	Peg3 prom inh 103, ABHD5-PLIN5 inh 63, CF NFkB block 69, HIF-2a block 88 (no result: TRPM1 prom inh) | CF NFkB inh conf inactive | ABHD5 PLIN5 conf 87 | HNF4 counter 78 | HIF-2a conf 89 | HIF-1a cs 106
COc1ccc(CC(=O)NNC(=O)c2cc(Cl)ccc2OC)cc1	none
COc1ccccc1C(=O)N1[C@@H](C(C)C)COc2cc(Br)ccc2S1(=O)=O	none
CN1CCN(c2nc(-c3cccnc3)nc3ccccc23)CC1	none
COc1ccc(C)c2sc(N(CCN(C)C)C(=O)/C=C/c3cccs3)nc12	Peg3 prom inh 50, ABHD5-PLIN5 inh 35, TRPM1 prom inh 88, CF NFkB block 56 | CF NFkB inh conf inactive | ABHD5 PLIN5 conf 23 | HNF4 counter inactive
CC(C)C(=O)N1CCN(c2ccc(NC(=O)c3ccc([N+](=O)[O-])o3)cc2Cl)CC1	Peg3 prom inh 109, TRPM1 prom inh 85, CF NFkB block 69, HIF-2a block 91 | CF NFkB inh conf inactive | HIF-2a conf 80 | HIF-1a cs 99
COc1ccc(-c2cc(C(F)(F)F)nc(S(=O)(=O)CCCC(=O)Nc3cccnc3Cl)n2)cc1OC	Peg3 prom inh 106, ABHD5-PLIN5 inh 24, TRPM1 prom inh 79, CF NFkB block 93 | CF NFkB inh conf 88 | ABHD5 PLIN5 conf 33 | HNF4 counter 50
CCCCNc1c(-c2ccc(SC(C)CC)c(OC)c2)nc2ccc(Cl)cn12 (stereo not given)	none
N/C(=C\C(=O)c1cc(Cl)ccc1O)C(Cl)(Cl)Cl	CF NFkB block 54 | CF NFkB inh conf inactive | Mdm2 MdmX conf 103
Cc1c(-c2ccccc2)oc2c(C(=O)N3CCN(c4ccc([N+](=O)[O-])cc4)CC3)cccc2c1=O	CF NFkB block 82 | CF NFkB inh conf 82 | Mdm2 MdmX conf 87
CS(=O)(=O)c1ccc2nc(NC(=O)c3ccc(NS(=O)(=O)c4cccc([N+](=O)[O-])c4)cc3)sc2c1	none
Cc1ccc2c(c1)C(=O)C(=O)N2Cc1ccc(C(F)(F)F)cc1	ABHD5-PLIN5 inh 42, CF NFkB block 55 | CF NFkB inh conf 72 | ABHD5 PLIN5 conf 36 | HNF4 counter 40
Cc1ccc(Cc2c(-c3ccco3)nc3c(C)cc(Br)cn23)cc1	ABHD5-PLIN5 inh 64, CF NFkB block 51 (no result: TRPM1 prom inh) | CF NFkB inh conf inactive | ABHD5 PLIN5 conf 48 | HNF4 counter 66
